# PubChem BioAssay (Tox21)
# Results filed as inconclusive are left out. Entries that show only a call come without a potency. The source made the active and inactive calls. Calls come from the whole dose curve; as a rule, active = well fitted cell-killing curve with a large enough effect in the repeat runs; inconclusive = weak or mixed curves, or effect the other way; inactive = flat fitted curve, though single readings scatter.
# Assay: qHTS RealTime-Glo MT Cell Viability Assay in HEK293 cells - 0 hour (AID 1224880); note: nearly all actives have a fitted effect of over 45% in size; for activity change, negative = cytotoxicity: top concentration of the series differs between compounds
# Settings: RealTime-Glo luminescence; series mostly up to 76.8 µM
# Summary of the method: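 Real-time viability in HEK293: signal arises when living cells convert a prosubstrate for NanoLuc in the medium, so luminescence tracks viable cell number. Compound (23 nL, DMSO) added 5 h post-seeding; kinetic reads at 0–40 h, 37 C.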
# Potency is the fitted concentration of half-maximal effect.
Compound,Potency,"activity change, negative = cytotoxicity"
NCC1(Cc2noc(=O)[nH]2)CCCCC1,inactive,–
O=Cc1cc2ccccc2o1,inactive,–
C[C@]12CCC(=O)C=C1CC[C@H]1[C@@H]3CC[C@](O)(C(=O)CO)[C@@]3(C)C[C@H](O)[C@@]12F,9.52 µM (active),–
COC(=O)c1ccccc1C(=O)O,inactive,–
OC[C@H]1O[C@@H](O[C@@H]2[C@@H](CO)O[C@](O)(CO)[C@H]2O)[C@H](O)[C@@H](O)[C@H]1O,inactive,–
CCOc1cccc(N)c1,inactive,–
COC(=O)c1cccc(Cl)c1,inactive,–
CN(C)C(C)(C)CO,inactive,–
CCCCSCCCC,inactive,–
CCN1CCCC1CN (configuration not stated),inactive,–
Cc1c(NC(=O)c2cccnc2)c(=O)n(-c2ccccc2)n1C,inactive,–
Cc1cc(-c2ccccc2)nnc1NCCN1CCOCC1,inactive,–
CCOC(CN1CCN(CC(C)C(=O)c2ccccc2)CC1)c1ccccc1 (configuration not stated),–,0.0674% [at 15.8 µM] (inactive)
CCn1cc(C(=O)O)c(=O)c2cnc(N3CCCC3)nc21,–,0.136% [at 6.97 µM] (inactive)
COP(=O)(O)OP(=O)(O)OC,inactive,–
CC(=O)CC(=O)OC(C)(C)C,inactive,–
COCCc1ccccn1,inactive,–
CCCC(=O)OC/C=C(\C)CCC=C(C)C,inactive,–
CCC(=O)CC,inactive,–

Compound,Potency,"activity change, negative = cytotoxicity"
Cc1c(N)cccc1Cl,inactive,–
CN(C)CCCCl,inactive,–
O=C(Cn1ccnc1[N+](=O)[O-])NCc1ccccc1,inactive,–
CC(C)C[C@@H]1[C@H](c2ccccc2)OC(=O)N1CCCN1CCCCCC1,inactive,–
Cc1cc(C)c(C(=O)O)c(C)c1,inactive,–
CC(C)(C)NC[C@H](O)COc1cccc2c1CCCC2=O,inactive,–
CC1(C)O[C@H]2CC(=O)OC[C@]23[C@H]2CC[C@@]4(C)[C@H](c5ccoc5)OC(=O)[C@H]5O[C@]54[C@]2(C)C(=O)C[C@@H]13,inactive,–
C[C@@H](O)C(=O)O,inactive,–
Cc1ccc(C(=O)O)cc1[N+](=O)[O-],inactive,–
COC(C)(OC)OC,inactive,–
CC/C(C)=N\O[Si](C)(O/N=C(\C)CC)O/N=C(\C)CC,inactive,–
OC1OCCOC1O (configuration not stated),inactive,–
CO/N=C(/C(=O)N[C@@H]1C(=O)N2C(C(=O)[O-])=C(C[n+]3ccn4ncccc43)CS[C@H]12)c1nsc(N)n1,inactive,–
N#Cc1ccccc1O,inactive,–
OCC1CCC(CO)CC1 (configuration not stated),inactive,–
CC1=C(C(=O)O)N2C(=O)[C@@H](NC(=O)[C@H](N)c3ccccc3)[C@H]2SC1,inactive,–
COc1ccc(CCO)cc1,inactive,–
N[C@@H](CSCCCO)C(=O)O,–,-0.729% [at 15.8 µM] (inactive)
